Test results as given in PubChem BioAssay.

test: small-molecule binders of probe aLefty1, primary screen, biochemical, small-molecule microarray, 635/667 nm fluorescence (AID 1153); conditions: higher = more signal;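 further: score merges spot fluorescence with signal-to-noise ratio from the scanned slide images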

Compound	composite z-score
O=C1C2C=CC(C(O)C3CCCCC3)N(Nc3ccc([N+](=O)[O-])cc3)C2C(=O)N1c1ccccc1 (configuration not stated)	0.455
C=CCNC(=O)[C@H]1[C@@H]2C(=O)O[C@@H](c3ccccc3)[C@@H](c3ccccc3)N2[C@@H](c2ccc(OCCO)cc2)[C@]12C(=O)N(C(=O)OCCOC)c1ccccc12	0.378
O=C1C2C=CC(C(O)c3c(F)cccc3Cl)N(Nc3ccccc3)C2C(=O)N1c1ccccc1 (configuration not stated)	0.547
CC(C)c1ccc(NN2C(C(O)c3cc(C(F)(F)F)cc(C(F)(F)F)c3)C=CC3C(=O)N(c4ccccc4)C(=O)C32)cc1 (configuration not stated)	-0.101
[N-]=[N+]=NCc1ccccc1C[C@]1(C(=O)O)N=C(c2ccc(OCCCO)cc2)O[C@H]1c1ccccc1N=[N+]=[N-]	0.396
O=C1O[C@H](c2ccccc2)[C@H](c2ccccc2)N2[C@H]1[C@@H](C(=O)NC[C@H](O)c1ccccc1)[C@]1(C(=O)Nc3ccccc31)[C@H]2c1ccc(OCCO)cc1	0.159
COC(=O)[C@@]1(Cc2ccc(F)cc2)[C@H]2c3cc(C(=O)N4CCCC4)n(Cc4ccc(C)o4)c3C[C@H]2CN1C(=O)c1ccccc1	-0.0464
COc1ccc([Si](C)(C)[C@H]2[C@H](CCn3cc([C@H](O)c4ccccc4)nn3)O[C@@]3(C(=O)N(Cc4cccc(N5CCOC5=O)c4)c4ccccc43)[C@@H]2C)cc1	-0.249
COc1ccc(CCNC(=O)[C@@]2(C)c3ccccc3C(=O)N(Cc3cc(F)cc(C(F)(F)F)c3)[C@H]2c2ccc(CO)cc2)cc1	-0.045
O=C1O[C@@H](c2ccccc2)[C@@H](c2ccccc2)N2[C@@H](c3ccc(OCCO)cc3)[C@]3(C(=O)Nc4ccccc43)[C@@H](C(=O)NC[C@H](O)c3ccccc3)[C@H]12	-0.0491
C=C(/C(=C/C[C@@H](OC(C)=O)c1ccc(OCCO)cc1)c1cnc2ccccc2c1)C(C)C	-0.342
O=C1OCC=C[C@H]2OC34C=CCN(CCN5CCOCC5)C(=O)[C@H]3N(CCCO)C(=O)[C@@H]4[C@@H]12 (some centres not stated)	-0.147
C=CC[C@]1(C(=O)NCCCOC)N=C(c2ccc(OCCCO)cc2)O[C@H]1c1ccccc1N=[N+]=[N-]	0.479
COCC(=C=CC[C@H](O)c1ccccc1OCCO)C[C@H](O)c1cc(Cl)cc(Cl)c1O	0.233
COC(=O)c1c(CC[C@@H](CO)NC(=O)N2CCC[C@H]2Cn2cc(-c3ccccn3)nn2)oc(C(C)=O)c1C(=O)OC	-0.101
C=CCN(Cc1ccccc1)C(=O)C(c1cccs1)N(CCOCCO)C(=O)/C=C\C(=O)O (configuration not stated)	-0.191
CCN(CC)c1ccc(N2CC=CC34O[C@@H]5/C=C\CCCOC(=O)C5[C@H]3C(=O)N(CCO)[C@@H]4C2=O)cc1 (some centres not stated)	0.0999
C=CC[C@@]1(C(N)=O)N=C(c2ccc(OCCCO)cc2)O[C@@H]1c1ccccc1CN=[N+]=[N-]	0.571
O=C1c2ccccc2[C@](Cc2ccccc2I)(C(=O)NC2CC2)[C@H](c2ccc(CO)cc2)N1C1CCCCC1	0.166
O=C(NCc1ccccc1)[C@@]1(CCS(=O)(=O)c2ccccc2)N=C(c2ccc(OCCCO)cc2)O[C@H]1c1ccccc1	0.351
CCCCCN1CC=CC23O[C@@H]4/C=C\CCCOC(=O)C4[C@H]2C(=O)N(CCCO)[C@@H]3C1=O (some centres not stated)	-0.353
C=CCNC(=O)[C@@H]1[C@H]2C(=O)O[C@H](c3ccccc3)[C@H](c3ccccc3)N2[C@H](c2ccccc2OCCO)[C@@]12C(=O)N(C(=O)OCCOC)c1ccc(C#CCNC(N)=O)cc12	0.395
COCCOC(=O)N1C(=O)[C@@]2(c3cc(C#CCCO)ccc31)[C@H](C(=O)N1CCN(c3ncccn3)CC1)[C@H]1C(=O)O[C@H](c3ccccc3)[C@H](c3ccccc3)N1[C@@H]2c1ccccc1OCCO	0.157
COc1ccc(CCN2C(=O)[C@@]3(c4ccc([N+](=O)[O-])cc4)CC(=O)N(C4CCCCC4)[C@@H]3c3ccc(CO)cc32)cc1	0.131
CCOC(=O)C[C@H]1[C@H](OC(=O)c2ccc(C(=O)c3ccccc3)cc2)[C@@H](NC(=O)c2ccc(-c3ccccc3)cc2)c2cc(OCCCO)ccc2N1C(=O)c1ccccc1	-0.199
COC(=O)C(CC#Cc1ccc2c(c1)[C@]1(C(=O)N2)[C@H](c2ccc(O)cc2)N2[C@H](c3ccccc3)[C@H](c3ccccc3)OC(=O)[C@H]2[C@@H]1C(=O)Nc1nc2ccccc2s1)C(=O)OC	0.506
O=C1[C@H]2C=C(Br)[C@H](C[C@@H]2OCCCCO)[C@@]12CO2	0.0911
